This is an account of results in PubChem BioAssay (NCI).

Compounds without any hit were thinned out: in the full panel of roughly 83,000, 20% have a hit.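 In brief: 96-well plates, 48 h treatment, single concentration, percent growth endpoint.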 A number with no mark means an inactive call. The source made the active and inactive calls. How the source made its calls: active means growth percent below 10; inactive means the rest.

For the experiment, the system named is HL-60(TB) leukemia. The experiment can be described thus: NCI-60 one-dose screen, 48 h (100 = growth as untreated, 0 = no growth, -100 = all killed). Conditions: 10 µM unless noted.
As for `COc1ccc(C2=Nn3c(nnc3-c3ccc(Cl)cc3N)SC2)cc1`, the growth was 100%.
With `Cc1cccc(-n2c(C)nc3ccc(N4CCCNC4=O)cc3c2=O)c1` the figure was 109%.
In the case of `CSc1nc(=S)c2nc(SC)n(-c3ccccc3)c2[nH]1`, the growth is 110%.
As to `O=C(Nc1ccc2[nH]c3ccccc3c2c1)c1ccccc1Cl`, the growth was 9.41% (active).
The same measure for `c1ccc(CNc2nc(Nc3ccccc3)nc3ccccc23)cc1`: 95.6%; for `COc1ccc2oc(=O)cc(CN3C(=O)S/C(=C\c4ccc(Cl)cc4)C3=O)c2c1`: 89.5%; for `O=S(=O)(NCCCNc1nccc(-c2c(-c3ccc(F)cc3)nc3sccn23)n1)c1ccc2ccccc2c1`: 34.8%.
As to `CCCCN(CCCC)CCC(=O)c1ccc(OC)c2ccccc12`, the growth was 81.1%.
In the case of `O=[N+]([O-])c1ccc(N/N=C\c2ccccc2[N+](=O)[O-])nc1`, the growth was 109%.
As to `Cc1ccc(C2=Nc3c(N)nc(N)nc3NC(c3cccc(Nc4ccnc5cc(C(F)(F)F)ccc45)c3)C2)cc1` (stereo not given), the growth was -11.3% (active).
`N#Cc1ccc(-n2cnc(NC(=O)[C@H]3CCN(C#N)C3)c2)cc1`: the growth is -20.8% (active).
As to `Cc1ccc2nc(-[n+]3cc4ccccc4cc3C)ccc2c1`, the growth was 0.144% (active).
The same measure for `COc1ccc(-c2csc(NC(=O)CSc3nc(C)cc(=O)[nH]3)n2)cc1`: 106%.
`Cc1cc(-c2cc(O)ccc2Cl)cc2nnc(Nc3ccc(OCCN4CCCC4)cc3)nc12`: the growth is -63.5% (active).
Consider `CC(O)C(N)=O` (stereo not given), for which the growth was 117%.
For `CCCCCCC(CC#N)(CCC)CCCC` (stereo not given), the growth was 112%.
The same measure for `CCCC1C(C(=O)OCC)=C(N)Oc2cc(O)ccc21` (stereo not given): 102%.
On to `O=C(COc1cccc(/C=C2\CSc3ccc(Cl)cc3C2=O)c1)c1ccc(Cl)cc1`, for which the growth was 79.2%.
With `COc1cc(-c2nc(SCCC(C)C)nc(Nc3ccccc3)c2C#N)cc(OC)c1OC` the figure was 83.9%; with `CCCCNc1ccc(Nc2ccccc2)cc1`, 16.5%.
As for `c1ccc(N(c2ccccc2)c2ccccc2)cc1`, the growth is 94.2%.
Regarding `COc1ccc2nc(-c3ccc(OC)c(OC)c3)cc(-c3nnc(SCC(=O)Nc4ccc(C(C)=O)cc4)o3)c2c1`, the growth is 77.7%.
With `O=C(Nc1cccc(Cl)c1)Nc1nccs1` the figure was 88.7%; with `O=C(N/N=C\c1cc(Br)ccc1O)c1ccncc1`, -27.5% (active).
The same measure for `Cc1ccc(S(=O)(=O)Oc2ccc3sc4cccc(NCCN(C)C)c4c(=O)c3c2)cc1`: -64% (active).
Take `CN1CCN(c2nc(-c3ccncc3)nc3sc4c(c23)CCCCCC4)CC1`: the growth was 88.3%.
As for `C=C(C)[C@@H]1CC[C@]2(COCCCN)CC[C@]3(C)[C@H](CC[C@@H]4[C@@](C)(CCCNCCCN)[C@H](C(=C)C)CC[C@]43C)[C@@H]12`, the growth was -9.28% [100 µM] (active).
Take `CCCc1cc(=O)oc2c3c(c4c(c12)OC(C)(C)C=C4)O[C@@H](C)[C@H](C)C3=O`: the growth is 48.3%.
The same measure for `COc1ccc(-c2cc(-c3cccc(NS(C)(=O)=O)c3)nc(N)c2C#N)cc1`: 0.807% (active); for `COC(=O)c1ccc(CSc2nnc(-c3ccncc3)o2)cc1`: 95.5%; for `CCN1C2=C(SC(=S)C1=C1SC(C(=O)OC)=C(C(=O)OC)S1)SC(=Nc1ccc(OC)cc1)C2=O`: 26%.
On to `Nc1ccc(-c2csc(-n3[nH]c(=O)ccc3=O)n2)cc1`, for which the growth was 97.1%.
Take `CC1(C)C(O)NC(Cl)=C(C#N)C1(C#N)C#N` (stereo not given): the growth was 114%.
On to `Fc1ccc(Cc2ccc(F)cc2)cc1`, for which the growth is 103%.
As to `S=c1cnc2ccccc2[nH]1`, the growth was 86.4%.
With `O=C1NC(=O)C(=Cc2cn(Cc3ccccn3)c3ccccc23)C(=O)N1` the figure was 101%.
Take `O=C(Nc1ccc(Cl)cc1F)c1cc(Cl)ccc1O`: the growth was -48% (active).
For the molecule `COc1ccc(OC)c(/C=C/c2nc(=S)n(-c3ccc(Cl)cc3)[nH]2)c1`, the growth is 4.33% (active).
The same measure for `CS(=O)(=O)Nc1cc(-c2ccc3ncnc(Nc4ccc5c(cnn5Cc5ccccc5F)c4)c3c2)cnc1Cl`: 22.7%.
For the molecule `O=C1/C(=C\c2cccc3nccnc23)SC(=S)N1CCc1ccc(O)cc1`, the growth was 79.5%.
